# Assay outcomes from PubChem.
# HT1080 IDH1KD tx = kills HT-1080 cells with IDH1 knockdown; HT-1080 IDH1 knockdown viability, ATP luminescence, 48 h; Potency, µM (highest dose often 46.1 µM), usual class: cytotoxic; 360,000 compounds, 2% hits; AID 686971
#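 Cytotoxicity counter-line: IDH1KD HT-1080, 48 h, CellTiter-Glo. Curves classed by r2, magnitude and activity.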
# TDP1 cell noCPT = qHTS for Inhibitors of human tyrosyl-DNA phosphodiesterase 1 (TDP1): qHTS in cells in absence of CPT | DT40 Tdp1-/- hTDP1 cells, no CPT, ATP luminescence, 48 h | Potency, µM (doses to about 46.2 µM), actives largely listed as inhibitors | 420,000 compounds, 15% hits | AID 686978, 2013; note: nearly all actives have a fitted effect of over 55% in size
#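 No-CPT arm: Tdp1-/-;hTDP1 DT40 cells (400/well) plus compounds, incubated ≥48 hr at 37 °C. Readout CellTiter-Glo luminescence.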
# TDP1 cell CPT = DT40-hTDP1 cell growth loss with CPT. chicken DT40 Tdp1-/-;hTDP1 cells + 20 nM CPT, ATP luminescence, 48 h. Potency, µM (series often up to 46.2 µM), most hits filed as inhibitors. 420,000 compounds, 12% hits. AID 686979; note: nearly all actives have a fitted effect of over 55% in size
#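 Chicken DT40 Tdp1-/- cells complemented with human TDP1, 400 cells/well, exposed to compounds plus 20 nM camptothecin for at least 48 h at 37 C; viability read as ATP content by CellTiter-Glo luminescence.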
# KB-V1 cytotox = KB-V1 MDR subline cytotoxicity; KB-V1 MDR cells viability, CellTiter-Glo, 72 h; Potency, µM (doses to about 46.1 µM), actives largely listed as cytotoxic; 400,000 compounds, 3.4% hits; AID 1347076; note: nearly all actives have a fitted effect of over 60% in size
#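 Cytotoxicity toward P-gp-expressing KB-V1 cells was determined as loss of CellTiter-Glo luminescence after 72 h at 37 degrees C. Compounds were tested in quantitative HTS format across a concentration range, with curves fitted to normalized data.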
# HT1080-NT tox = kills 2HG-producing HT-1080-NT fibrosarcoma cells. HT-1080-NT fibrosarcoma viability, CellTiter-Glo ATP luminescence, 48 h. Potency, µM (doses to about 46.1 µM), usual class: cytotoxic. 360,000 compounds, 1.6% hits;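 note: NT is the 2HG producing partner of a matched IDH1 knockdown line; nearly all actives have a fitted effect of over 55% in size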
#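 Viability by CellTiter-Glo luminescence after 48 h compound exposure at 37C of HT-1080-NT cells (750/well, RPMI, 5% FBS). % activity scaled between DMSO wells and medium-only wells, then curve-fitted and categorized by curve class.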
# KB-3-1 cytotox = kills parental KB-3-1 adenocarcinoma cells; KB-3-1 viability, CellTiter-Glo ATP luminescence, 72 h; Potency, µM (top dose mostly 46.1 µM), usual class: cytotoxic; 400,000 compounds, 1.4% hits; AID 1347075; note: nearly all actives have a fitted effect of over 60% in size
#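 Cytotoxicity measured as CellTiter-Glo luminescence after 72 h at 37 C. Compound titrations were pinned onto drug-naive KB-3-1 parental adenocarcinoma cells grown in DMEM with 10% FBS, and normalized data fitted to concentration-response curves.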
# A number is an active result; 0 = inactive; ? = inconclusive; - = no result shown; [ ] = another dose, or the depositor's remark. Sampled rows, rich in hits. Any-hit rate of the full collection: about 19%. Calls come from the whole dose curve; as a rule, active = well fitted curve in the direction sought with a large enough effect; inconclusive = small, poorly fitted or top-dose-only effect, or another doubt; inactive = no such curve, though single readings can be large; an effect the other way counts as inactive or inconclusive.
SMILES,HT1080 IDH1KD tx,TDP1 cell noCPT,TDP1 cell CPT,KB-V1 cytotox,HT1080-NT tox,KB-3-1 cytotox
S=C(Nc1ccccc1Cl)Nc1ccc(Cl)cc1Cl,0,?,0,0,0,0
Cc1[nH]c2ccc(C(=O)NCc3ccccn3)cc2c1C,0,0,0,0,0,0
Cc1cccc(OCC(=O)N(Cc2ccc(C(C)(C)C)cc2)Cc2ccco2)c1,-,10.3µM,20.6µM,-,-,-
Cc1noc(C)c1COc1ccccc1C(=O)N1CCN(c2cccc(Cl)c2)CC1,23µM,?,?,?,23µM,?
CCC(C)c1ccccc1NC(=O)COC(=O)c1ccc(N2CCCC2)c([N+](=O)[O-])c1 (centres undefined),0,?,21µM,0,0,0.0023µM
CCN(CC(=O)Nc1ccc2c(c1)CCC2)Cc1nc2ccccc2c(=O)[nH]1,0,8.2µM,3.7µM,0,0,0
Cc1ccc(CCNC(=O)Cn2ncc3c(=O)oc4ccccc4c32)cc1,-,0,0,?,-,0
COc1ccc(CCCNC(=O)C2(C)Cc3c(-c4ccc(NC(C)=O)cc4)ccnc3O2)cc1 (centres undefined),0,26µM,23µM,0,0,?
Cc1oc(-c2cccc(Cl)c2)nc1CSc1nnc(C)n2c1cc1occc12,-,0,0,0,-,0
COc1cccc(C(=O)NCC(=O)N2CCC3(CC2)NCCc2[nH]cnc23)c1OC,0,0,0,0,0,0
Cc1nc(SC2CC(=O)N(c3ccccc3)C2=O)nc2c1CCCC2 (centres undefined),11µM,0,?,?,?,0
COc1cc(NC(=O)c2noc3c2CC(C)CC3)c(OC)cc1Cl (centres undefined),-,0,0,-,-,-
Cc1csc(NC(=O)c2ccc(S(=O)(=O)N3CCCC3)cc2)n1,0,0,?,0,0,0
COc1ccc(-c2nn(C)c3sc(C(=O)Nc4cccc(F)c4)cc23)cc1OC,-,10.3µM,14.6µM,?,-,0
COc1ccccc1Cn1c(/C=C/c2ccccc2)nc2ccccc21,0,?,?,5.17µM,0,16.4µM
CCS(=O)(=O)N1CCC(C(=O)Nc2cc(C)ccc2O)CC1,0,?,0,0,0,0
COc1cc(OC)c(/C=C/c2nccc3ccccc23)c(OC)c1,-,0.1µM,0.071µM,0,-,?
CN(C)c1cccc(NC(=O)C2Cc3c(-c4ccccc4Oc4ccccc4)ccnc3O2)c1 (centres undefined),?,?,?,?,0,?
O=S(=O)(c1cccc(Cl)c1)N1CCC(c2nc3ccccc3[nH]2)CC1,0,18.4µM,20.6µM,8.2µM,0,0
NC(=O)C1CCN(C(=O)COc2ccc(S(=O)(=O)NC3CCCC3)cc2)CC1,0,0,0,?,0,?
CC(=O)OC[C@@H]1CN(Cc2ccccc2)C[C@H](n2cnc3c(NC4CCC4)ncnc32)O1,0,?,?,0,0,0
C=CCc1c(C)nc(SC)nc1Nc1ccc(C(C)=O)cc1,0[9.24 µM],20.6µM,16.4µM,11.6µM,0,0
O=C1CCCC2=C1C(c1ccc(O)c(O)c1)Nc1ccc3ccccc3c12 (centres undefined),?,10.3µM,?,?,?,0
CCCCc1cc(=O)oc2cc(OCc3cc(OC)c(OC)c(OC)c3)c(Cl)cc12,0,15µM,?,0,0,0
CCc1ccc(OCC(=O)N2CC(C(N)=O)Oc3ccccc32)cc1 (centres undefined),0,0,0,0,0,0
SMILES,HT1080 IDH1KD tx,TDP1 cell noCPT,TDP1 cell CPT,KB-V1 cytotox,HT1080-NT tox,KB-3-1 cytotox
CCCc1nc(NCc2ccccn2)c2nnn(Cc3ccccc3F)c2n1,0,?,?,2.91µM,0,?
Cc1oc(-c2ccccc2F)nc1CN1CCC(C(=O)NCCC2=CCCCC2)CC1,0,23.1µM,?,8.2µM,0,?
COc1ccc([C@H]2CC(=O)C=C(c3cc4ccccc4s3)C2)cc1OC,0,?,?,?,?,0
CCCC[C@@H]1CC2=C(C(=O)OC(C)(C)O2)[C@@H](c2ccc(Cl)cc2)O1,0,?,?,0,0,0
O=C(CSc1ccc(Cl)cc1)Nc1cccc(-c2nc3ncccc3o2)c1,0,18µM,?,15µM,0,?
CCOC(=O)c1ccc(NC(=O)C2(c3ccc(OC)cc3)CCCC2)cc1,0,?,0,?,0,0
CC1(C)Nc2ccccc2C(=O)N1c1ccccc1,0,0,0,0,0,0
Cc1cc(C(=O)N2CCC(C)(C(=O)NS(=O)(=O)C3CC3)C2)n(C(C)(C)C)n1 (centres undefined),0,0,0,0,0,0
COc1ccc(CC(N)c2csc(NC(=O)c3cc(C(C)(C)C)nn3Cc3ccccc3)n2)cc1 (centres undefined),21µM,4.6µM,5.8µM,?,21µM,?
CCOC(=O)c1c(C)[nH]c(C2=NNC(=Nc3ccccc3)SC2)c1C,?,9.2µM,13µM,?,?,?
Cc1sc(NC(=S)NC(=O)CCc2ccccc2)c(C(N)=O)c1C,?,0.18µM,0.21µM,?,0.16µM,0.18µM
CCC(NC(=O)c1cc(COc2ccc(F)cc2Cl)on1)c1ccncc1 (centres undefined),?,23µM,23µM,0,0,0
Cc1ccc(-c2ccc(CN3C(CC(C)C)C(=O)N(Cc4cn(Cc5ccco5)nn4)CCS3(=O)=O)cc2)cc1 (centres undefined),0,?,0,0,0,0
C=CCn1c(O)c(N=NC(=S)Nc2ccccc2F)c2ccccc21,?,2.59µM,4.11µM,0,0,?
O=C(NCCc1ccccc1)C1CCN(c2ncnc3c2nc2n3CCCCC2)CC1,-,0,0,-,-,-
COc1ccccc1-c1noc(CCCC(=O)NC2CCCCC2)n1,0,0,0,0,0,0
C/C(=N\NC(=O)c1cc(-c2ccccc2C)nc2ccccc12)c1cccnc1,0,?,?,-,0,-
Cc1ccc(CNc2ccc3nnc(-c4ccccc4)n3n2)cc1,0,2.31µM,3.66µM,0,0,0
O=c1[nH]c(/C(Cl)=C/c2cc(Cl)ccc2O)nc2cc(Cl)ccc12,0,13µM,13µM,14.6µM,0,?
Cc1cccc(N2CCN(c3cc(C)nc4nnnn34)CC2C)c1 (centres undefined),0,0,0,0,0,0
